Where a name gives a salt, the structure may show the parent alone.

This assay has as its system Saccharomyces cerevisiae BY4741 SeMeCo community. The assay can be described thus: z-score of subpopulation abundance vs DMSO median, subpopulation auxotrophic for HLM; higher = larger share of this subpopulation than in DMSO controls. The following applies: 10 µM; 24 h; SM minimal medium; subpopulation (auxotrophy): HLM. The protocol:
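Fluorescent four-plasmid SeMeCo (self-establishing metabolically cooperating S. cerevisiae BY4741 community; plasmids pH-mRuby2, pL-mWasabi, pU-eCFP, pM-TagRFP657) was grown 24 h in minimal SM medium with each Selleck FDA-approved drug at 10 µM in 384-well plates. Cells were fixed and imaged by high-content confocal microscopy. For each auxotrophic subpopulation (and the prototroph), a z-score gives the deviation from the DMSO vehicle-control population median.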
`C[C@@H]1CC[C@H]2[C@@H](C)C(=O)O[C@@H]3O[C@@]4(C)CC[C@@H]1[C@]32OO4` [Artemisinin]: the “z-score of subpopulation abundance” value is -0.69. `CC[C@H]1[C@@H]2C[C@H]3[C@@H]4N(C)c5ccccc5[C@]45C[C@@H]([C@@H]2[C@H]5O)N3[C@@H]1O` [Ajmaline]: the “z-score of subpopulation abundance” value was -0.46. With `CN[C@@H]1[C@@H](O)[C@@H](O[C@@H]2[C@@H](O)[C@H](O[C@H]3O[C@H]([C@@H](C)O)[C@@H](O)[C@H](O)[C@H]3N)[C@@H](N)C[C@H]2N)OC[C@]1(C)O` [Geneticin (G418 Sulfate)], the “z-score of subpopulation abundance” value was -0.13. The same measure for `COc1cc2c(cc1OC)C1CC(=O)C(CC(C)C)CN1CC2` (stereo not given) [Tetrabenazine (Xenazine)]: 3.78.

In the case of `COc1ccc2[nH]cc(CCN)c2c1` [5-Methoxytryptamine], the “z-score of subpopulation abundance” value was 0.21. The same measure for `COc1ccc(C(CN(C)C)C2(O)CCCCC2)cc1` (stereo not given) [Venlafaxine HCl]: -0.22; for `CCN(C)C(=O)Oc1cccc([C@H](C)N(C)C)c1` [Rivastigmine]: -0.03; for `COc1ccc(C=O)cc1` [p-Anisaldehyde]: -0.78. The same measure for `CC[C@@]1(O)C(=O)OCc2c1cc1n(c2=O)Cc2cc3ccccc3nc2-1` [Camptothecin]: -0.76; for `CCN(CC)CCOC(=O)C(O)(c1ccccc1)c1ccccc1` [Benactyzine hydrochloride]: 0.1; for `C[CH2][Hg][S]c1ccccc1C(=O)[O-].[Na+]` [Thimerosal]: 131. The figure for `CN1[C@@H]2CC[C@H]1C[C@@H](OC(=O)C(CO)c1ccccc1)C2` (stereo not given in full) [Atropine sulfate monohydrate] is -0.94; for `O=C(O[C@H]1C[N+]2(CCCOc3ccccc3)CCC1CC2)C(O)(c1cccs1)c1cccs1` [Aclidinium Bromide] it is -0.51; for `C[N+]12CCC(CC1)C(OC(=O)C(O)(c1ccccc1)c1ccccc1)C2` (stereo not given) [Clidinium Bromide] it is -0.26. Turning to `Nc1ccncc1` [4-Aminopyridine], the “z-score of subpopulation abundance” value is -0.2. Take `CCOC(=O)Nc1ccc(NCc2ccc(F)cc2)cc1N` [Retigabine]: the “z-score of subpopulation abundance” value was determined as 0.18.

For the compound `C[C@@H]1O[C@@H](O[C@H]2C[C@@H](O)[C@]3(CO)[C@H]4[C@H](O)C[C@]5(C)[C@@H](C6=CC(=O)OC6)CC[C@]5(O)[C@@H]4CC[C@]3(O)C2)[C@H](O)[C@H](O)[C@H]1O` [Ouabain], the “z-score of subpopulation abundance” value is -0.79. With `O=[N+]([O-])C(Br)(CO)CO` [Bronopol], the “z-score of subpopulation abundance” value was -0.88.

Consider `CCN(C)C(=O)Oc1cccc([C@H](C)N(C)C)c1` [Rivastigmine Tartrate], for which the “z-score of subpopulation abundance” value amounted to 0.01. The figure for `CCCN1C[C@H](CSC)C[C@@H]2c3cccc4[nH]cc(c34)C[C@H]21` [Pergolide Mesylate] is -0.43. As for `CN(C)[C@@H]1C(=O)C(C(N)=O)=C(O)[C@@]2(O)C(=O)C3=C(O)c4c(O)cccc4[C@@](C)(O)[C@H]3[C@H](O)[C@@H]12` [Oxytetracycline Dihydrate], the “z-score of subpopulation abundance” value is -0.22.

`CC(C)=CCOc1c2occc2cc2ccc(=O)oc12` [Imperatorin]: the “z-score of subpopulation abundance” value came to 1.2. As for `Cc1cc(O)ccc1Cl` [Chlorocresol], the “z-score of subpopulation abundance” value is -0.58. The same measure for `C[C@H]1O[C@H](O[C@H]2[C@H](O)[C@@H](O)[C@@H](O)[C@H](O)[C@@H]2O)[C@@H](N)C[C@@H]1NC(=N)C(=O)O` [Kasugamycin hydrochloride]: -0.54; for `CN1[C@@H]2C[C@@H](OC(=O)[C@H](CO)c3ccccc3)C[C@H]1[C@@H]1O[C@@H]12` [Scopolamine HBr]: -0.52. The same measure for `Nc1nc(N)nc(NC2CC2)n1` [Cyromazine]: 0.4. In the case of `CNC1CC(N)C(O)C(OC2OC(CO)C(O)C3OC4(OC(C(N)CO)C(O)C(O)C4O)OC23)C1O` (stereo not given) [Hygromycin B], the “z-score of subpopulation abundance” value is -0.02.

For the compound `COc1ccc2c3c([nH]c2c1)C(C)=NCC3` [Harmaline], the “z-score of subpopulation abundance” value is 2.63. The same measure for `COc1ccc2c(c1)[C@]13CCCC[C@@H]1[C@H](C2)N(C)CC3` [Dextromethorphan hydrobromide hydrate]: 0.03; for `CC(=O)O[C@H]1C[C@@H]2CC[C@@H]3[C@H](CC[C@@]4(C)[C@H]3C[C@H]([N+]3(C)CCCCC3)[C@@H]4OC(C)=O)[C@@]2(C)C[C@@H]1[N+]1(C)CCCCC1` [Pancuronium dibromide]: -0.05; for `C[N+](C)(C)CCCCCCCCCC[N+](C)(C)C` [Decamethonium Bromide]: -0.27. The figure for `NC(=O)CN1CCCC1=O` [Piracetam] is 1.38. The figure for `CN1c2ccccc2C(NCCCCCCC(=O)O)c2ccc(Cl)cc2S1(=O)=O` (stereo not given) [Tianeptine sodium] is -0.48; for `CCOC(=O)Nc1ccc(NCc2ccc(F)cc2)cc1N` [Retigabine 2HCl] it is -0.02; for `C=CC[C@]1(O)CC[C@H]2[C@@H]3CCC4=CC(=O)CCC4=C3C=C[C@@]21C` [Altrenogest] it is -0.47. Regarding `CC[C@H]1CN2CC[C@]3(C(=O)Nc4ccccc43)[C@@H]2C[C@@H]1/C(=C\OC)C(=O)OC` [Rhynchophylline], the “z-score of subpopulation abundance” value was found to be 1.16. The same measure for `O=c1[nH]c2ccccc2n1CCCN1CCC(n2c(=O)[nH]c3cc(Cl)ccc32)CC1` [Domperidone]: 1.97. In the case of `CN[C@@H]1[C@@H](O)[C@@H](O[C@@H]2[C@@H](O)[C@H](O[C@H]3O[C@H](CN)CC[C@H]3N)[C@@H](N)C[C@H]2N)OC[C@]1(C)O.CN[C@@H]1[C@@H](O)[C@@H](O[C@@H]2[C@@H](O)[C@H](O[C@H]3O[C@H]([C@@H](C)N)CC[C@H]3N)[C@@H](N)C[C@H]2N)OC[C@]1(C)O.CN[C@@H]1[C@@H](O)[C@@H](O[C@@H]2[C@@H](O)[C@H](O[C@H]3O[C@H]([C@@H](C)NC)CC[C@H]3N)[C@@H](N)C[C@H]2N)OC[C@]1(C)O` [Gentamicin Sulfate], the “z-score of subpopulation abundance” value amounted to 0.75. `CC(NC(C)(C)C)C(=O)c1cccc(Cl)c1` (stereo not given) [Amfebutamone (Bupropion) HCl]: the “z-score of subpopulation abundance” value was 0.09. With `CN(C)[C@@H]1C(=O)C(C(N)=O)=C(O)[C@@]2(O)C(=O)C3=C(O)c4c(O)cccc4[C@@](C)(O)[C@H]3[C@H](O)[C@@H]12` [Oxytetracycline (Terramycin)], the “z-score of subpopulation abundance” value came out at 2.78.

(Values after the supplement of paper PMC8975748.)
